# Measured values: PubChem BioAssay (Tox21)
# Inconclusive results are not listed. Calls of active or inactive are those of the source. Calls come from the whole dose curve.
# Experiment: qHTS assay to identify small molecule agonists of the progesterone receptor (PR) signaling pathway - cell viability counter screen (AID 1346799); note: nearly all actives have a fitted effect of over 45% in size
# Details: PR-UAS-bla HEK293T viability, CellTiter-Glo luminescence, 16 h; series mostly up to 92.4 µM; activity change, negative = cytotoxicity: at the top concentration
# Description: National Center for Advancing Translational Sciences [NCATS]
# NIH Chemical Genomics Center [NCGC]
# U.S. Environmental Protection Agency [EPA]
# National Institutes of Environmental Health Sciences [NIEHS]
# National Toxicology Program [NTP]
# U.S. Food and Drug Administration [FDA]
# Progesterone receptor (PR), a nuclear hormone receptor, plays an important role in development, metabolic homeostasis and reproduction. It is activated by the steroid hormone progesterone. Endocrine disrupting chemicals (EDCs) and their interactions with steroid hormone receptors like PR causes disruption of normal endocrine function. To identify the compounds that stimulate PR signaling, a PR-UAS-bla GripTite cell line i.e. PR-UAS-bla HEK293T (Invitrogen, Carlsbad, CA, USA) containing a beta-lactamase reporter gene under the control of an UAS response element was used to screen Tox21 10K compound library. The cytotoxicity of the Tox21 compound library against the PR-bla cell line was tested in parallel by measuring the cell viability using CellTiter-Glo assay in the same wells.
# Tox21 Assay Protocol Summary:
# PR-UAS-bla HEK293T cells were dispensed at 3,000 cells/5 uL of assay medium containing 2% charcoal stripped FBS per well into black wall/clear-bottom 1536-well plates using a Multidrop Combi (ThermoFisher Scientific, Waltham, MA) dispenser. After the assay plates were incubated at a 37C and 5% CO2 for 6 hr, 23 nL of compounds dissolved in DMSO, positive controls or DMSO only was transferred to the assay plate by a Pintool station (Kalypsys, San Diego, CA). The plates were incubated at 37C and 5% CO2 for 16 hr. Then 1 uL of LiveBLAzer B/G FRET substrate was added using a Flying Reagent Dispenser (FRD, Aurora Discovery, San Diego, CA), the plates were incubated at room temperature for 2 hours, and fluorescence intensity was measured by an Envision plate reader (PerkinElmer, Shelton, CT). For cell viability readout that measures cytotoxicity, 4 uL/well of CellTiter-Glo reagent was added into the assay plates using a FRD. After 30 min incubation at room temperature, the luminescence intensity in the plates was measured using a ViewLux (PerkinElmer) plate reader.
# % is set by controls: 0 for no effect and ±100 for the full control effect; potency is the fitted concentration of half-maximal effect.
Compound,"activity change, negative = cytotoxicity",Potency
OCC1CC=CCC1 (stereo not given),-17.3% (inactive),
c1ccc(COCc2ccccc2)cc1,0.0108% (inactive),
CCc1cccc(N(C)C(N)=Nc2cccc3ccccc23)c1,-1.52% [at 42.5 µM] (inactive),
C[N+]1(C)CCC(=C(c2ccccc2)c2ccccc2)CC1,13.8% [at 42.5 µM] (inactive),
CC1CN(c2cc3c(cc2F)c(=O)c(C(=O)O)cn3-c2ccc(F)cc2F)CCN1 (stereo not given),-0.292% [at 8.39 µM] (inactive),
COC(=O)c1cc(S(N)(=O)=O)ccc1OC,-5.22% [at 42.5 µM] (inactive),
CC(=O)Oc1ccc(C(=C2CCCCC2)c2ccc(OC(C)=O)cc2)cc1,-25.1% [at 42.5 µM] (inactive),
CC(C)CCCCCOC(=O)CCCCC(=O)OCCCCCC(C)C,0.197% (inactive),
COc1ccccc1N=Nc1c(S(=O)(=O)O)cc2cc(S(=O)(=O)O)cc(NC(C)=O)c2c1O,3.17% (inactive),
CCCCN(CCCC)C(=S)SSC(=S)N(CCCC)CCCC,-5.08% (inactive),
CCCCC(CC)C(=O)OCCOCCOCCOCCOC(=O)C(CC)CCCC (stereo not given),27.9% (inactive),
CCCCC(=O)O[C@]1(C(=O)CO)CC[C@H]2[C@@H]3CCC4=CC(=O)CC[C@]4(C)[C@H]3[C@@H](O)C[C@@]21C,3.14% [at 42.5 µM] (inactive),
COCC(O)CO (stereo not given),5.89% (inactive),
CCOC(=O)C(C)Oc1ccc(Oc2nc3ccc(Cl)cc3o2)cc1 (stereo not given),24.8% (inactive),
O=C(NCCCN1CCOCC1)c1ccc(Cl)cc1,-38.8% [at 42.5 µM] (inactive),
CCC(C)(C)C1CCC(O)CC1 (stereo not given),-9.61% (inactive),
CC(=O)Nc1ccccc1C,-12.9% (inactive),
O=C(/C=C/c1ccccc1)OCCCc1ccccc1,7.37% (inactive),
CN1CCCN=C1/C=C/c1cccs1,-1.44% [at 42.5 µM] (inactive),
CCCCCCCC/C=C\CCCCCCCC(=O)OC,15.2% (inactive),

Compound,"activity change, negative = cytotoxicity",Potency
O=C(O)Cc1ccc(-c2ccccc2)cc1,3.28% [at 42.5 µM] (inactive),
NCC1CCCC(CN)C1 (stereo not given),-0.92% (inactive),
COC(=O)c1cc(Cl)ccc1NS(=O)(=O)C(F)(F)F,0% [at 42.5 µM] (inactive),
CC1=CC(=O)CC(C)(C)C1(O)/C=C/C(C)=C\C(=O)O (stereo not given),12.6% (inactive),
Nc1nc(Cl)nc2c1ncn2[C@@H]1O[C@H](CO)[C@@H](O)[C@@H]1F,9.99% [at 42.5 µM] (inactive),
CCn1cc(C(=O)O)c(=O)c2cc(F)c(N3CCNCC3)nc21,0.0575% [at 42.5 µM] (inactive),
CC[C@@H]([C@H](C)O)n1ncn(-c2ccc(N3CCN(c4ccc(OC[C@@H]5CO[C@@](Cn6cncn6)(c6ccc(F)cc6F)C5)cc4)CC3)cc2)c1=O,,16.8 µM (active)
C/C=C(\C)C(=O)OCCC(C)CCC=C(C)C (stereo not given),6.95% (inactive),
CCC(C(=O)OCCN(CC)CC)c1ccccc1 (stereo not given),-3.62% [at 42.5 µM] (inactive),
CN(C(=O)C(Cl)Cl)c1ccc(OC(=O)c2ccco2)cc1,-0.267% [at 42.5 µM] (inactive),
CCCCCCCCCCCC[N+](C)(C)CC(=O)[O-],,21.7 µM (active)
CCCCCCCCCCCCCCCCBr,9.85% [at 19 µM] (inactive),
Cc1cc(C(=C2C=CC(=Nc3ccc(S(=O)(=O)O)cc3S(=O)(=O)O)C=C2)c2ccc(Nc3ccc(S(=O)(=O)O)cc3)cc2)ccc1N,-6.87% [at 42.5 µM] (inactive),
CN1CCN(CCCN2c3ccccc3Sc3ccc(S(=O)(=O)N(C)C)cc32)CC1,,6.68 µM (active)
CCC(C)=O,-0.722% (inactive),
CCC(=O)OC/C=C/c1ccccc1,,inactive
Nc1c(I)cc(I)c(C(=O)N(CCC(=O)O)c2ccccc2)c1I,1.03% [at 42.5 µM] (inactive),
CCC(C)(O)CCC=C(C)C (stereo not given),-1.84% (inactive),
C[Si]1(C)O[Si](C)(C)O[Si](C)(C)O1,-3.89% (inactive),
CCCOC(=O)c1ccc(C(=O)OCCC)nc1,-6.57% (inactive),
